Compound activity: PubChem, National Center for Advancing Translational Sciences (NCATS)
LMNA splice mod: changes lamin A minigene splicing in HeLa cells. HeLa LMNA splicing GFP/RFP minigene ratio, 48 h. Potency, µM (titrated, usually from 46.1 µM), without a hit: top-dose ratio change, negative = inhibition, actives largely listed as inhibitors. 200,000 compounds, 0.01% hits. AID 1487; active = well fitted inhibition curve with a large enough effect in the signal ratio, with a control signal flat, not every such curve was filed as active; inconclusive = small, poorly fitted or top-dose-only effect, or effect the other way, or a change in a side signal; the % refers to the signal ratio
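Read-out is the ratio of GFP to DsRed2 object intensity, acquired by 488 nm laser-scanning cytometry on HeLa lamin A-EGFP minigene reporter cells. Compound incubation 48 hrs at 37 °C in Opti-MEM with 2% FBS; DMSO 0.5% final.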
ALDH1A1 inh: ALDH1A1 (human) enzyme inhibition; Purified ALDH1A1, NADH fluorescence, propionaldehyde substrate; 220,000 compounds, 7.3% hits; Potency, µM (doses to about 75.3 µM), for the others: at the highest dose activity, negative = inhibition, hits mostly inhibitors; P00352; active = well fitted inhibition curve with a large enough effect, not every such curve was filed as active; inconclusive = small, poorly fitted or top-dose-only effect, or another doubt; inactive = no such curve, though single readings can be large or run the other way;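 also: plate controls were no enzyme wells and a reference inhibitor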
Target sequence (P00352 whole entry, looked up): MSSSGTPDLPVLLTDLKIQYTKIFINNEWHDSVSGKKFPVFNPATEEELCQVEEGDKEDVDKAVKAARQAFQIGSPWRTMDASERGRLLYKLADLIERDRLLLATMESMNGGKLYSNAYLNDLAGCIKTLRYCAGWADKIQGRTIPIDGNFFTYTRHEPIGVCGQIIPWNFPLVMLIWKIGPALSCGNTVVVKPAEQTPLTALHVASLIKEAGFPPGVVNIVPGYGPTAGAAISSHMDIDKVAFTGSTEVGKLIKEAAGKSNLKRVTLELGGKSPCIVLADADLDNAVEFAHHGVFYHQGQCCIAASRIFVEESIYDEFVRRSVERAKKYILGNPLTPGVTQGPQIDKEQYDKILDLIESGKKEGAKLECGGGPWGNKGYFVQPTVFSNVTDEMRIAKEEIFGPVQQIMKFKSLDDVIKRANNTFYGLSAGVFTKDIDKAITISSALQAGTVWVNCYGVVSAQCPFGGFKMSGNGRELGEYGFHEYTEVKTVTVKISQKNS
HPGD block: HPGD (human) dehydrogenase inhibition | Potency, µM, inactives show at the highest dose activity change, negative = inhibition, usual class: inhibitors | AID 894 | purified HPGD, NADH fluorescence kinetic, PGE2 substrate | 150,000 compounds, 4.3% hits | P15428; active = well fitted inhibition curve with a large enough effect, not every such curve was filed as active; inconclusive = small, poorly fitted or top-dose-only effect, or another doubt; inactive = no such curve, though single readings can be large or run the other way
Target sequence (P15428 whole entry, looked up): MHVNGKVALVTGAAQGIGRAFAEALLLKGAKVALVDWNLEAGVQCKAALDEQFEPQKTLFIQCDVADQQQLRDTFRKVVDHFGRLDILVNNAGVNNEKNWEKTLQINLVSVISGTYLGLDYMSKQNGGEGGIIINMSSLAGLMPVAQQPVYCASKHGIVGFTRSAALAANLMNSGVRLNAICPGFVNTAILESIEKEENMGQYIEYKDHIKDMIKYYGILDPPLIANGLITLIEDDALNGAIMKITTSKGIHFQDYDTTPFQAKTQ
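20 nM HPGD preincubated 15 min at room temperature with compound in 50 mM Tris-HCl pH 8, 0.01% Tween 20. Started with 1 mM NAD+ and 30 uM prostaglandin E2; NADH fluorescence (360/450 nm) read 5 times over 30-s intervals, last minus first.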
Luc counter: counter-screen: inhibitors of Kinase-Glo firefly luciferase; Q27757; Kinase-Glo luciferase, ATP luminescence, 8 min; Potency, µM (titrated, usually from 38.3 µM), inactives show top-dose activity change, negative = inhibition, most hits filed as inhibitors; 200,000 compounds, 0.28% hits; AID 1379; also: nearly all actives have a fitted effect of over 60% in size
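Light output from Kinase-Glo luciferase with luciferin and 10 uM ATP in 50 mM imidazole pH 7.2, KCl, MgCl2, Tween 20, BSA; compound pin-delivered, 8-min ambient incubation, then luminescence read.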
IMPase Li cell: IMPase inhibition in cells with lithium potentiation; CHO-M1 cells, IP1 TR-FRET (IP-One), carbachol + lithium; Potency, µM (top dose mostly 59.4 µM), inactives show at the highest dose activity, negative = IMPase inhibition, most hits filed as inhibitors; 210,000 compounds, 0.35% hits;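 also: IP1 builds up when IMPase is blocked and the TR-FRET signal falls; plate controls were basal vehicle for no effect and high inhibitor control for full effect; nearly all actives have a fitted effect of over 50% in size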
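Steps: plate 2000 CHO-M1 cells per well and culture 16–30 h; add compound and lithium; incubate 30 min, 37C; add d2-IP1 tracer and Eu cryptate anti-IP1 antibody in lysis buffer; read after 10 min at room temperature.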
An asterisk follows results filed as active; ? = inconclusive; · = no result given; [ ] = another dose, or the depositor's remark. Most compounds without a hit are left out; they make up all but 9% or so of the library. Unless noted, calls follow the shape of the dose curve; as a rule, active = well fitted curve in the direction sought with a large enough effect; inconclusive = small, poorly fitted or top-dose-only effect, or another doubt; inactive = no such curve, though single readings can be large; an effect the other way counts as inactive or inconclusive. Unless noted, % is scaled to controls: 0 for no effect and ±100 for the full control effect; potency is read from the fitted curve at half-maximal effect.

SMILES	LMNA splice mod	ALDH1A1 inh	HPGD block	Luc counter	IMPase Li cell
Cc1ccc(C2=NNC3(CCOC(C)(C)C3)S2)cc1 (stereo not given)	·	?	·	0.9%	11.0%
CCOc1ccccc1NC(=O)CN(C)S(=O)(=O)c1ccc(OC)c(C)c1	-5.5%	?	15.8µM*	1.0%	46.9%[38.3 µM]
Cc1ccc(CN2CCN(C(=O)c3ccncc3)CC2)cc1	3.9%[46 µM]	?	·	-1.3%	3.9%
CC(CCc1ccccc1)NC(=O)C1CCN(c2nnc(-n3cccc3)s2)CC1 (stereo not given)	?	-4.8%	-10.5%	-3.4%	25.0%[38.3 µM]
COCCn1c(=O)c(-c2ccc(Cl)cc2)nc2cnc(Nc3ccccc3)nc21	?	?	·	·	-4.1%
CC1CCN(c2c(NCc3ccc(C(=O)NCCc4ccc(Cl)cc4)cc3)c(=O)c2=O)CC1	11.6%	5.9%	?	1.5%	-1.7%
COc1cc(OC)c2c(=O)cc(-c3ccccc3)oc2c1	·	?	·	·	13.2%
O=C1Nc2ccc([N+](=O)[O-])cc2OC1CCN1CCN(c2ccccc2)CC1 (stereo not given)	·	?	·	5.5%	2.8%
Cc1cc(C(=O)NC(CC(C)C)C(=O)O)cc(C)c1[N+](=O)[O-] (stereo not given)	-14.4%	7.08µM*	-19.5%	2.0%	-3.1%
CCOc1cc(/C=C/C(=O)OCC(=O)NC2CCS(=O)(=O)C2)ccc1OCc1ccccc1 (stereo not given)	?	?	·	0.4%	6.7%
CCn1c(=S)[nH]c2cc(S(=O)(=O)N3CCCCC3)ccc21	?	7.08µM*	-20.5%	2.4%	-9.3%[38.3 µM]
COC(=O)c1ccc(C(/C=C/[C@@H](C)C(=O)NCc2cc(C)n(C)n2)NC(=O)OCc2ccccc2)cc1 (stereo not given in full)	·	?	-16.8%	-2.6%	-0.3%
CCN(CC)c1ccc2c(Cl)c(Br)c(=O)oc2c1	?	3.16µM*	-18.2%	-3.1%	?
CCOc1ccc(C(=O)Nc2ccc(-c3nc4ccccc4s3)c(C)c2)cc1OCC	-4.3%[46 µM]	·	·	·	·
Cc1nnc(NC(=O)c2ccc(S(=O)(=O)C(F)F)cc2)s1	·	0.6%	·	·	·
CC1(C(=O)OCC(=O)Nc2ccc3ccccc3c2)CC1(Cl)Cl (stereo not given)	·	?	·	-1.2%	8.3%
Cc1ccc(C(=O)NC(=S)Nc2ccc(S(=O)(=O)N(C)c3ccccc3)cc2)cc1	6.0%	11.2µM*	-6.6%	-4.5%	27.4%[38.3 µM]
Cc1nn(CC(=O)NC(C)C)c(C)c1[N+](=O)[O-]	·	6.8%	·	1.5%	6.7%
C=CCc1cc(C(=O)N2CCCCC2)ccc1O	?	?	3.98µM*	-2.3%	-1.9%[38.3 µM]
O=C(C(Cc1ccccc1)n1cccc1)N1CCCCC1 (stereo not given)	-2.7%	3.3%	12.6µM*	-6.0%	-7.1%[38.3 µM]
COc1cc(C(Nc2ccc(S(=O)(=O)N3CCC(C)CC3)cc2)C(=O)NCC2CCCO2)cc(OC)c1OC (stereo not given)	-2.1%	3.55µM*	-11.5%	-0.4%	5.7%
Cc1cc(Br)ccc1NC(=O)c1sc2ncn(Cc3ccccc3Cl)c(=O)c2c1C	14.1%[46 µM]	·	·	·	·
O=c1c2ccccc2nnn1Cc1nnc(-c2ccccc2Br)o1	-2.0%	?	28.2µM*	-0.7%	-4.4%[38.3 µM]
O=S(=O)(NC(=S)NC1CCCCC1)c1ccccc1	·	22.4µM*	·	1.2%	4.5%
CN(C)C[C@@H](O)c1ccc(Cl)c2ccccc12	·	-6.3%[13.5 µM]	-8.7%	-3.9%[7.66 µM]	7.0%
SMILES	LMNA splice mod	ALDH1A1 inh	HPGD block	Luc counter	IMPase Li cell
Nc1nnc(CC(c2ccccc2)c2ccccc2)s1	-7.7%	1.5%	22.4µM*	-3.0%	1.7%[38.3 µM]
CCc1ccccc1NC(=O)C(=O)NCCc1sc(-c2cccc(C)c2)nc1C	13.2%[46 µM]	·	·	·	·
O=C(NCCc1nnc2ccc(NCC3CCCO3)nn12)c1ccccc1 (stereo not given)	·	13.2%	·	3.2%	7.3%
CCc1ccc(CNc2ccc(N3CCN(C(C)=O)CC3)cc2)cc1	-25.3%	22.4µM*	-13.4%	-0.5%	44.7%[38.3 µM]
CCOc1ccc(/C=N/NC(=O)c2[nH]ncc2Br)c(O)c1	?	10.6%	·	11.2µM*	-3.3%
COc1cccc(OCC(=O)NNC(=S)Nc2ccc(Cl)cc2Cl)c1	·	2µM*	·	1.0%	16.3%
COc1ccc(-n2c(=O)[nH]c3c(C(N)=O)nc(C4CCCCC4)nc32)cc1	?	3.4%	·	2.9%	5.0%
O=C1Cc2cc(CCN3CCN(c4nsc5ccccc45)CC3)c(Cl)cc2N1	-9.8%[46 µM]	·	·	·	·
O=c1c(Cc2c(F)cccc2Cl)c(O)ccn1C1CC1	?	3.0%	·	3.0%	4.4%
CCOc1ccc(N2C(=O)CC(NCCc3ccncc3)C2=O)cc1 (stereo not given)	-4.1%	?	-6.3%	-5.7%	-6.8%[38.3 µM]
Cc1scc(-c2n[nH]c(=S)n2C(C)c2ccccc2)c1C (stereo not given)	?	?	25.1µM*	0.0%	13.7%
CN(C)c1cc2c(c(N(C)C)c1)C(=O)c1ccccc1C2=O	-12.8%	0.708µM*	-16.6%	11.2µM*	81.3%[38.3 µM]
O=[N+]([O-])c1ccccc1S(=O)(=O)Oc1ccccc1/C=N/n1cnnc1	-7.5%	-0.5%	17.8µM*	-0.1%	8.5%
Cc1ccc(C(=O)N2CCSC2=S)cc1	0.9%[46 µM]	-0.9%	·	3.5%	4.5%
CCOC(=O)C1=C(C)NC2=C(C1c1ccc([N+](=O)[O-])cc1)S(=O)(=O)c1ccccc12 (stereo not given)	?	2.51µM*	-24.0%	25.3%	43.8%[38.3 µM]
O=S(=O)(NC(=S)NC1CCCCC1)c1cccs1	·	5.62µM*	·	3.1%	6.9%
CN(C)c1cccc(NC(=O)CCc2ccccc2)c1	0.1%	?	-22.7%	0.5%	22.2%[38.3 µM]
CCOc1ccc2nc(NC(=O)CSC3=NCCS3)sc2c1	?	25.1µM*	-20.6%	13.3%	25.3%[38.3 µM]
COCCNC(=O)[C@H](C)/C=C(\c1cccnc1)C(NC(=O)OCc1ccccc1)c1ccc(C(=O)OC)cc1 (stereo not given in full)	·	-3.9%	-7.3%	-0.5%	2.9%
Brc1ccc(OCc2ccccc2)c(CNCc2ccncc2)c1	-1.6%[0.0737 µM]	2µM*	-6.0%	-2.0%	15.8%[38.3 µM]
Cc1cc(C)cc(NC(=O)Cn2cc(C(=O)c3ccccc3)c(=O)c3ccc(C)nc32)c1	12.3%[46 µM]	·	·	·	·
CN(C)S(=O)(=O)Nc1ccc(NS(=O)(=O)N(C)C)c(S(=O)(=O)c2ccccc2)c1	3.8%	-6.7%	-11.5%	-3.2%	-1.5%[38.3 µM]
O=C(Nc1ccccc1)c1ccc(N2CCN(c3ccccn3)CC2)c(S(=O)(=O)N2CCOCC2)c1	-1.1%	28.2µM*	?	-1.0%	47.2%[38.3 µM]
COc1ccc(Oc2ncc3nc(C)c(=O)n(CCc4ccccc4)c3n2)cc1	·	0.224µM*	-4.9%	0.8%	-13.3%
COc1ccc(Cn2c(-c3ccc(OC)cc3)nc3c(c(=O)c4ccccc4n3C)c2=O)cc1	-11.1%	0.282µM*	-3.3%	0.0%	11.9%
